Measurements as given in PubChem BioAssay (NCATS).
Records with an inconclusive call do not appear. Where a call stands in place of a potency, no number is given. Unmarked numbers belong to inactive results. Active and inactive are the calls of the source. Calls follow the shape of the dose curve; as a rule, active = well fitted curve in the direction sought with a large enough effect in the repeat runs; inconclusive = weak or mixed curves; inactive = no such curve, though single readings can be large; an effect the other way counts as inactive or inconclusive. Numbered stars: 1 amine (or outer) side, 2 acyl side, 3 side chain; on linkers, the order of the positions; unused ones are H or OH. Bridge positions count the residues as written; N and C are the ends. Square brackets hold non-standard residues; d marks the D form. Peptide text beside a SMILES is read from it. I, II: the chains in the order shown. Actinocin(9to1) = Cc1c2oc3c(C)ccc(C(=O)[*:1])c3nc-2c(C(=O)[*:2])c(N)c1=O; NMeV = CN[C@H](C(=O)O)C(C)C; Sar = CNCC(=O)O

molecular target: Cytochrome P450 2D6 (Homo sapiens) (UniProt P10635); assay: Cytochrome P450 family 2 subfamily D member 6 (CYP2D6) small molecule antagonists: luciferase biochemical (cell-free) qHTS assay (AID 1645840); conditions: P450-Glo CYP2D6 enzyme, luciferin luminescence, 1 h; series mostly up to 57.4 µM
How it was run: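 P450-Glo CYP2D6 system: proluciferin substrate converted by enzyme to luciferin, read by luminescence proportional to activity. Enzyme-substrate mix with compound 10 min at room temperature, then NADPH regeneration 1 h before detection reagent.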
Also: nearly all actives have a fitted effect of over 55% in size.
Potency is read from the fitted curve at half-maximal effect.

Chain of Cytochrome P450 2D6 (Homo sapiens) (P10635 whole entry, looked up): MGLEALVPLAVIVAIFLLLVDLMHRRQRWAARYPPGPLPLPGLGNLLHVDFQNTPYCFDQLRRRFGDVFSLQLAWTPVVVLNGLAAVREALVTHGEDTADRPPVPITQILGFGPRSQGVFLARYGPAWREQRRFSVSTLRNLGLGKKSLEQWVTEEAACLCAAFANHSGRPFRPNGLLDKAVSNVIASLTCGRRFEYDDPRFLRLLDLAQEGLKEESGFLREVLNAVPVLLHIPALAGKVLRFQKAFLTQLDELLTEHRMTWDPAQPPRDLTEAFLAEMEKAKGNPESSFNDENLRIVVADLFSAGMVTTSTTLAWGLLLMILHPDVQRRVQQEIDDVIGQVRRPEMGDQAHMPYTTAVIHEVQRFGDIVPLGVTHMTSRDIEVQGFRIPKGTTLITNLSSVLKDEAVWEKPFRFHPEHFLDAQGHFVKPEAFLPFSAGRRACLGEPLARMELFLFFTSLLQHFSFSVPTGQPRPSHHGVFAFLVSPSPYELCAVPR

| SMILES | Potency | activity change, negative = inhibition |
| --- | --- | --- |
| NCCc1ccn[nH]1 | inactive | – |
| CN1[C@@H]2CC[C@H]1CC(OC(=O)c1c[nH]c3ccccc13)C2 (some centres not stated) | 12.3 µM (active) | – |
| CCOc1ccc2nc3cc(N)ccc3c(N)c2c1 | 15.5 µM (active) | – |
| CCCN1CCCC[C@H]1C(=O)Nc1c(C)cccc1C | 4.9 µM (active) | – |
| Cc1ccc(C(=O)C(C)CN2CCCCC2)cc1 (configuration not stated) | 1.74 µM (active) | – |
| CCN(CC)CCNC(=O)COc1ccc(Cl)cc1 | 13.8 µM (active) | – |
| Cc1ccnc(NS(=O)(=O)c2ccc(N)cc2)n1 | inactive | – |
| CCCSS/C(CCO)=C(\C)N(C=O)Cc1cnc(C)nc1N | inactive | – |
| Cc1c2oc3c(C)ccc(C(=O)N[C@@H]4C(=O)N[C@H](C(C)C)C(=O)N5CCC[C@H]5C(=O)N(C)CC(=O)N(C)[C@@H](C(C)C)C(=O)O[C@@H]4C)c3nc-2c(C(=O)N[C@@H]2C(=O)N[C@H](C(C)C)C(=O)N3CCC[C@H]3C(=O)N(C)CC(=O)N(C)[C@@H](C(C)C)C(=O)O[C@@H]2C)c(N)c1=O (I: T[dV]P[Sar][NMeV] / II: T[dV]P[Sar][NMeV]; ester I:1-I:C, II:1-II:C; linker I:N-II:N via Actinocin(9to1)) | inactive | – |
| OC[C@@H](O)[C@@H](O[C@@H]1O[C@H](CO)[C@H](O)[C@H](O)[C@H]1O)[C@H](O)[C@@H](O)CO | inactive | – |
| COc1ccc(C2C(=O)c3ccccc3C2=O)cc1 | inactive | – |
| Cc1c(N(C)CS(=O)(=O)O)c(=O)n(-c2ccccc2)n1C | inactive | – |
| CCC(=O)c1c(O)cc(O)cc1O | 24.5 µM (active) | – |
| C[C@H](CCC(=O)O)[C@H]1CC[C@H]2[C@@H]3C(=O)C[C@@H]4CC(=O)CC[C@]4(C)[C@H]3CC(=O)[C@]12C | inactive | – |
| CCOc1ccc(NC(=O)CC(C)O)cc1 (configuration not stated) | inactive | – |
| CCCCC1=NC2(CCCC2)C(=O)N1Cc1ccc(-c2ccccc2-c2nn[nH]n2)cc1 | inactive | – |
| N[C@@H](CCC(=O)N[C@@H](CS)C(=O)NCC(=O)O)C(=O)O | inactive | – |
| O=S1(=O)c2cccc3cccc(c23)N1CCCN1CCN(c2ccc(F)cc2)CC1 | 3.47 µM (active) | – |

| SMILES | Potency | activity change, negative = inhibition |
| --- | --- | --- |
| COC(=O)CCc1ccc(OCC(O)CNC(C)C)cc1 (configuration not stated) | inactive | – |
| Cc1c(F)c(N2CCNC(C)C2)cc2c1c(=O)c(C(=O)O)cn2C1CC1 (configuration not stated) | inactive | – |
| CC(O)C(=O)O (configuration not stated) | 12.3 µM (active) | – |
| COc1cc(C(=S)N2CCOCC2)cc(OC)c1OC | inactive | – |
| Cc1ncc(CSSCc2cnc(C)c(O)c2CO)c(CO)c1O | 7.76 µM (active) | – |
| CCn1cc(C(=O)O)c(=O)c2cnc(N3CCCC3)nc21 | – | -1.21% [at 11.5 µM] |
| CN=C(NC#N)Nc1ccc(C2=NNC(=O)CC2C)cc1 (configuration not stated) | inactive | – |
| Cc1cccc(C)c1NC(=O)CN1CCN(CCCC(c2ccc(F)cc2)c2ccc(F)cc2)CC1 | 2.75 µM (active) | – |
| CN1C(CCl)Nc2cc(Cl)c(S(N)(=O)=O)cc2S1(=O)=O (configuration not stated) | inactive | – |
| CC(O)(P(=O)(O)O)P(=O)(O)O | inactive | – |
| c1ccc(CNCCNCc2ccccc2)cc1 | 0.692 µM (active) | – |
| COc1c(C)c2c(c(O)c1C/C=C(\C)CCC(=O)O)C(=O)OC2 | inactive | – |
| CCC(C(=O)OCCN(CC)CC)c1ccccc1 (configuration not stated) | 3.09 µM (active) | – |
| CC(=O)N/N=C/c1ccc([N+](=O)[O-])o1 | 15.5 µM (active) | – |
| Oc1cc(O)c2c(c1)O[C@H](c1ccc(O)c(O)c1)[C@H](O)C2 | inactive | – |
| COc1cccc2c1C(=O)c1c(O)c3c(c(O)c1C2=O)C[C@@](O)(C(C)=O)C[C@@H]3O[C@H]1C[C@H](N)[C@H](O)[C@H](C)O1 | 13.8 µM (active) | – |
| CC1(C)OC[C@@H](COC(=O)CCc2ccc(OC[C@@H](O)CNCCNC(=O)N3CCOCC3)cc2)O1 | inactive | – |
| CC(=O)Nc1c(I)cc(I)c(C(=O)O)c1I | 19.5 µM (active) | – |

molecular target: Cytochrome P450 2C9 (Homo sapiens) (UniProt P11712); assay: Cytochrome P450 family 2 subfamily C member 9 (CYP2C9) small molecule antagonists: luciferase biochemical (cell-free) qHTS assay (AID 1645842); conditions: P450-Glo CYP2C9 enzyme assay, luciferin luminescence; series mostly up to 57.4 µM
How it was run: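 P450-Glo CYP2C9 system: proluciferin substrate with enzyme in mix containing 0.4% BSA, 10 min at room temperature, then NADPH regeneration solution added and incubated 1 h at 37C. Detection reagent stopped reaction; luminescence read after 20 min as RLU.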

Chain of Cytochrome P450 2C9 (Homo sapiens) (P11712 whole entry, looked up): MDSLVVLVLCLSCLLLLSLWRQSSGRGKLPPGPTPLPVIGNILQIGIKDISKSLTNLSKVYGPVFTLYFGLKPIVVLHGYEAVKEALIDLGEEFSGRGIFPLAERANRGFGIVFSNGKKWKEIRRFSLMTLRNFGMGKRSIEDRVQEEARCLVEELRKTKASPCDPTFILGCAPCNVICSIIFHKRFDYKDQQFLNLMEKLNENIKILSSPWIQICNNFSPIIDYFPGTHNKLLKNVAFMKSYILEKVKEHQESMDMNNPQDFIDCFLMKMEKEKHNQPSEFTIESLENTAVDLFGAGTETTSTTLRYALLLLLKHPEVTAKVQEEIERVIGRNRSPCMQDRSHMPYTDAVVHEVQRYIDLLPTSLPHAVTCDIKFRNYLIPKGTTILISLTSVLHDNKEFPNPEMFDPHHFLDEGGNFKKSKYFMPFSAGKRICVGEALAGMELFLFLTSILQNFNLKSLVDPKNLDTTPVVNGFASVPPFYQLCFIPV

| SMILES | Potency | activity change, negative = inhibition |
| --- | --- | --- |
| NCCc1ccn[nH]1 | inactive | – |
| CN1[C@@H]2CC[C@H]1CC(OC(=O)c1c[nH]c3ccccc13)C2 (some centres not stated) | inactive | – |
| CCOc1ccc2nc3cc(N)ccc3c(N)c2c1 | inactive | – |
| CCCN1CCCC[C@H]1C(=O)Nc1c(C)cccc1C | inactive | – |
| Cc1ccc(C(=O)C(C)CN2CCCCC2)cc1 (configuration not stated) | inactive | – |
| CCN(CC)CCNC(=O)COc1ccc(Cl)cc1 | inactive | – |
| Cc1ccnc(NS(=O)(=O)c2ccc(N)cc2)n1 | inactive | – |
| CCCSS/C(CCO)=C(\C)N(C=O)Cc1cnc(C)nc1N | inactive | – |
| Cc1c2oc3c(C)ccc(C(=O)N[C@@H]4C(=O)N[C@H](C(C)C)C(=O)N5CCC[C@H]5C(=O)N(C)CC(=O)N(C)[C@@H](C(C)C)C(=O)O[C@@H]4C)c3nc-2c(C(=O)N[C@@H]2C(=O)N[C@H](C(C)C)C(=O)N3CCC[C@H]3C(=O)N(C)CC(=O)N(C)[C@@H](C(C)C)C(=O)O[C@@H]2C)c(N)c1=O (I: T[dV]P[Sar][NMeV] / II: T[dV]P[Sar][NMeV]; ester I:1-I:C, II:1-II:C; linker I:N-II:N via Actinocin(9to1)) | inactive | – |
| OC[C@@H](O)[C@@H](O[C@@H]1O[C@H](CO)[C@H](O)[C@H](O)[C@H]1O)[C@H](O)[C@@H](O)CO | inactive | – |
| COc1ccc(C2C(=O)c3ccccc3C2=O)cc1 | inactive | – |
| Cc1c(N(C)CS(=O)(=O)O)c(=O)n(-c2ccccc2)n1C | inactive | – |
| CCC(=O)c1c(O)cc(O)cc1O | 15.5 µM (active) | – |
| C[C@H](CCC(=O)O)[C@H]1CC[C@H]2[C@@H]3C(=O)C[C@@H]4CC(=O)CC[C@]4(C)[C@H]3CC(=O)[C@]12C | inactive | – |
| CCOc1ccc(NC(=O)CC(C)O)cc1 (configuration not stated) | inactive | – |
| CCCCC1=NC2(CCCC2)C(=O)N1Cc1ccc(-c2ccccc2-c2nn[nH]n2)cc1 | 17.4 µM (active) | – |
| N[C@@H](CCC(=O)N[C@@H](CS)C(=O)NCC(=O)O)C(=O)O | inactive | – |
| O=S1(=O)c2cccc3cccc(c23)N1CCCN1CCN(c2ccc(F)cc2)CC1 | inactive | – |

| SMILES | Potency | activity change, negative = inhibition |
| --- | --- | --- |
| COC(=O)CCc1ccc(OCC(O)CNC(C)C)cc1 (configuration not stated) | inactive | – |
| Cc1c(F)c(N2CCNC(C)C2)cc2c1c(=O)c(C(=O)O)cn2C1CC1 (configuration not stated) | inactive | – |
| CC(O)C(=O)O (configuration not stated) | inactive | – |
| COc1cc(C(=S)N2CCOCC2)cc(OC)c1OC | inactive | – |
| Cc1ncc(CSSCc2cnc(C)c(O)c2CO)c(CO)c1O | 6.17 µM (active) | – |
| CCn1cc(C(=O)O)c(=O)c2cnc(N3CCCC3)nc21 | – | -2.8% [at 11.5 µM] |
| CN=C(NC#N)Nc1ccc(C2=NNC(=O)CC2C)cc1 (configuration not stated) | inactive | – |
| Cc1cccc(C)c1NC(=O)CN1CCN(CCCC(c2ccc(F)cc2)c2ccc(F)cc2)CC1 | 19.5 µM (active) | – |
| CN1C(CCl)Nc2cc(Cl)c(S(N)(=O)=O)cc2S1(=O)=O (configuration not stated) | inactive | – |
| CC(O)(P(=O)(O)O)P(=O)(O)O | inactive | – |
| c1ccc(CNCCNCc2ccccc2)cc1 | inactive | – |
| COc1c(C)c2c(c(O)c1C/C=C(\C)CCC(=O)O)C(=O)OC2 | inactive | – |
| CCC(C(=O)OCCN(CC)CC)c1ccccc1 (configuration not stated) | inactive | – |
| CC(=O)N/N=C/c1ccc([N+](=O)[O-])o1 | inactive | – |
| Oc1cc(O)c2c(c1)O[C@H](c1ccc(O)c(O)c1)[C@H](O)C2 | inactive | – |
| COc1cccc2c1C(=O)c1c(O)c3c(c(O)c1C2=O)C[C@@](O)(C(C)=O)C[C@@H]3O[C@H]1C[C@H](N)[C@H](O)[C@H](C)O1 | inactive | – |
| CC1(C)OC[C@@H](COC(=O)CCc2ccc(OC[C@@H](O)CNCCNC(=O)N3CCOCC3)cc2)O1 | inactive | – |
| CC(=O)Nc1c(I)cc(I)c(C(=O)O)c1I | inactive | – |
